Active and inactive are the calls of the source. The calls were made as follows: active = hit-call score of the fitted dose curve at least 0.9, where 1 is the maximum; inactive = score below 0.9.
Assay: UKN2_HCS_IMR90_neural_migration: University of Konstanz (UKN) Leist Lab Neural Crest Cell Migration Assay in human induced IMR90 Pluripotent Stem Cells (UKN2) (AID 2284204)
Conditions: actives raise or lower the signal
Experimental: UKN2_HCS_IMR90 is a cell-based, multiplexed-readout assay screening for neural crest cell migration and cell viability that uses IMR90 (neural crest cells differentiated from iPSC), a human embryo cell line, with measurements taken at […] after chemical dosing in a microplate: 96-well plate. UKN2, also known as cMINC, is an assay that uses IMR90 cells (neural crest cells differentiated from iPSC) as a model of neural crest cell migration. 24 hr after cell seeding, cell migration was initiated and proceeded for 24 hr. Then, chemical was applied, and after 24 hr of exposure migration and viability were assessed using high-content imaging of cells stained with calcein-AM and Hoechst H-33342.UKN2_HCS_IMR90_neural_migration is an assay component measured from the UKN2_HCS_IMR90 assay. It is designed to make measurements of neural crest cell migration, a form of morphology reporter, as detected with Fluorescence intensity signals by HCS Fluorescent Imaging.The assay endpoint UKN2_HCS_IMR90_neural_migration was analyzed with bidirectional fitting relative to DMSO as the negative control and baseline of activity. Using a type of morphology reporter, gain or loss-of-signal activity can be used to understand developmental effects. To generalize the intended target to other relatable targets, this assay endpoint is annotated to the neurodevelopment intended target family, where the subfamily is neural crest cell migration.
The wells are coated with PLO/laminin/fibronectin. Then, silicone stoppers are placed into the wells of a 96-well plate. Cells are seeded around the stoppers and allowed to attach for 24 hours. Day 0: The silicone stoppers are removed and the medium is replaced with pre-warmed, fresh N2-S medium containing the cytokines EGF and FGF. Cells are allowed to migrate into the cell free area. Day 1: 25 ul of the 5x concentrated toxicants are added to the wells. The cells plus toxicants are incubated for 24 h. Day 2: Cells are stained with calcein-AM and Hoechst (H-33342) for 30 min before imaging with a high content imaging microscope. Quantification of migration and viability is done by high content imaging analysis.

outcome, inactive:
CC(=O)OC/N=[N+](\C)[O-], CC(C)c1nn(C(=O)NC(C)(C)C)c(=O)n1N, Brc1cc(Br)c(Oc2cc(Br)c(Br)cc2Br)cc1Br, CCCCCC(C)(CC)C(=O)NC (stereo not given), O.O=S(=O)([O-])[O-].[Mn+2], CC(C)O, Cc1[nH]n(C)c(=O)c1C(=O)c1ccc(C(F)(F)F)cc1S(C)(=O)=O, CCCCCC=C(C)C(CC)CCO (stereo not given), CC(CNC(=S)[S-])NC(=S)[S-].[Zn+2] (stereo not given), C[C@@H]1CCO[C@H]2Cn3cc(C(=O)NCc4ccc(F)cc4F)c(=O)c(O)c3C(=O)N12, C[C@@H]1CC[C@@H](C(C)(C)O)[C@H](O)C1, Cc1ccccc1, CCc1ccccc1, CC(=O)N[C@@H](CC(=O)O)C(=O)O

AC50, active:
BrC1CC(Br)CC(Br)CC(Br)CC(Br)CC(Br)C1 (stereo not given) 5.5 µM
